The text below walks through data of PubChem BioAssay (Tox21).

Values joined by “and” are separate entries in the source; they are usually repeats but may differ in a detail not shown here. Equal entries are not always repeated. Records with an inconclusive call do not appear. A call without a number means that no potency is given here. Active and inactive are the calls of the source. Calls follow the shape of the full dose curve.
Potency is read from the fitted curve at half-maximal effect.

The nature of the experiment: qHTS assay to identify small molecule agonists of H2AX - cell viability counter screen (AID 1224847). Also: nearly all actives have a fitted effect of over 30% in size. As to activity change, negative = cytotoxicity: top concentration of the series differs between compounds. To be noted: CHO-K1 viability, CellTiter-Glo luminescence, 3 h; series mostly up to 154 µM; activity change, negative = cytotoxicity: at the top concentration. The text has this: National Center for Advancing Translational Sciences [NCATS]
NIH Chemical Genomics Center [NCGC]
U.S. Environmental Protection Agency [EPA]
National Institutes of Environmental Health Sciences [NIEHS]
National Toxicology Program [NTP]
U.S. Food and Drug Administration [FDA]
HTRF phospho-H2AX (Ser139) assay (Cisbio Bioassays, US) enables the quantitative detection of the histone variant H2AX when phosphorylated on serine 139. When double-stranded DNA breaks, either by ionizing radiation or endogenous physiological processes, H2AX becomes phosphorylated at Ser139. This phospho-Ser139 serves as a sensitive biomarker for the detection of such breaks, localizing the site of DNA repair. So, HTRF phospho-H2AX Ser139 is a pertinent assay to study genome stability, the cell cycle, DNA repair, and it serves as a biomarker for cancer, and to understand aging. Wild type CHO-K1 cells were used to identify the inducers of Phospho-H2AX Ser 139 from the Tox21 compound collections. Also cytotoxicity of the Tox21 10K compound library against the CHO-K1 cell line was tested by measuring the cell viability using CellTiter-Glo assay (Promega, Madison, WI).
Tox21 Assay Protocol Summary:
The CHO-K1 cells suspended in culture medium containing 10% FBS were dispensed at 1000 cells/ 3 ul/well in 1536-well white wall/solid bottom plates (Greiner Bio-One North America, NC) using a Multidrop Combi (Thermo Fisher Scientific Inc., Waltham, MA). After the assay plates were incubated at 37C overnight, 23 nl of compounds at 15 concentrations (from 5-48 columns) or positive control (from 1 to 4 columns) were transferred to the assay plates using a Pintool station (Wako, San Diego, CA) into each well resulting in a final DMSO concentration of 0.76%. After 3hr incubation at 37C, 3 uL/well CellTiter-Glo luminescent cell viability reagent (Promega Corporation, Madison, WI) was added using a Flying Reagent Dispenser (FRD) (Aurora Discovery, CA). After incubation at room temperature for 30 min, the luminescence intensity was read using a ViewLux plate reader (PerkinElmer, Waltham, MA).
A general note: qHTS replaces the single test concentration by a dilution series.
For the compound `CC(=O)CCC(=O)O`, the Potency entry is “inactive”. On the same count and under the same terms, to `C[C@](N)(Cc1ccc(O)c(O)c1)C(=O)O` belongs “inactive”; to `CN(C)C(=O)Nc1ccc(Cl)c(Cl)c1`, “inactive”. As for `COc1ccc(C(Cl)=C(c2ccc(OC)cc2)c2ccc(OC)cc2)cc1`, the “activity change, negative = cytotoxicity” value was -1.25% (inactive). Consider `CC(=O)Nc1c(I)c(NC(C)=O)c(I)c(C(=O)O)c1I`, for which the Potency result is “inactive”. For `CN1CCc2cccc3c2[C@H]1Cc1ccc(O)c(O)c1-3`, the “activity change, negative = cytotoxicity” value is 2.13% [at 70.9 µM] (inactive). As to `Cc1cc(=O)oc2cc(O)ccc12`, the Potency entry is “inactive”. On the same count and under the same terms, to `O=c1[nH]cnc2c1ncn2[C@H]1CC[C@@H](CO)O1` belongs “inactive”. Same read-out and setting: to `NC(CO)(CO)CO` belongs “inactive”. The same measure, in the same setting: next, `CS(=O)(=O)OCCCCOS(C)(=O)=O`: “inactive”. As to `CN(C)CCOC(C)(c1ccccc1)c1ccccn1` (stereo not given), the Potency result is “inactive”.

For the compound `NC1CCCCC1`, the Potency entry is “inactive”.

As to `CC1(C)S[C@@H]2[C@H](NC(=O)[C@H](N)c3ccccc3)C(=O)N2[C@H]1C(=O)O`, the Potency entry is “inactive”.

`C=C(C)C(=O)OCC(C)O` (stereo not given): the Potency result is “inactive”. For the compound `OC[C@H]1O[C@H](O[C@]2(CCl)O[C@H](CCl)[C@@H](O)[C@@H]2O)[C@H](O)[C@@H](O)[C@H]1Cl`, the Potency result is “inactive”. On the same count and under the same terms, to `CCCCCCc1ccc(O)cc1O` belongs 113 µM (active) and 101 µM (active); to `O=C1c2c(O)cccc2Cc2cccc(O)c21`, “inactive”. Same read-out and setting: next, `C=C1CC[C@H](O)C/C1=C\C=C1/CCC[C@]2(C)[C@@H]([C@H](C)CCCC(C)C)CC[C@@H]12`: 112 µM (active); `CCCCCCCCCCCC[N+](C)(C)Cc1ccccc1`: 98.8 µM (active) and 110 µM (active) and 49.2 µM (active); `C/C=C/C=C/C(=O)O`: “inactive”. On to `CN[C@H]1CC[C@@H](c2ccc(Cl)c(Cl)c2)c2ccccc21`, for which the Potency is 49.2 µM (active). For the compound `CN1CCC[C@H]1c1cccnc1`, the Potency result is “inactive”.

`Cc1ccc(S(=O)(=O)O)cc1`: the Potency result was “inactive”. The same measure, in the same setting: to `CC(C)NCC(O)c1ccc(O)c(O)c1` (stereo not given) belongs “inactive”; to `CC/C(=C(\c1ccccc1)c1ccc(OCCN(C)C)cc1)c1ccccc1`, 80.7 µM (active) [middle of 5 runs]. In the case of `CC(C)c1c(C(=O)Nc2ccccc2)c(-c2ccccc2)c(-c2ccc(F)cc2)n1CC[C@@H](O)C[C@@H](O)CC(=O)O`, the Potency entry was “inactive”. As to `CN(N=O)C(=O)N[C@@H]1[C@@H](O)[C@H](O)[C@@H](CO)O[C@@H]1O`, the Potency entry was “inactive”.

`CCOC(N)=O`: the Potency result was “inactive”. On the same count and under the same terms, to `Nc1ccc2c(c1)CN1C(=O)c3ccccc3C1=N2` belongs 17 µM (active); to `CN(C)CCOC(c1ccccc1)c1ccccc1`, “inactive”; to `CNNCc1ccc(C(=O)NC(C)C)cc1`, “inactive”.

As to `COc1ccc(CN(CCN(C)C)c2ccccn2)cc1`, the Potency result is “inactive”. As to `Nc1c2c(nc3ccccc13)CCCC2`, the Potency result is “inactive”. Consider `O=S1(=O)OC(c2ccc(O)cc2)(c2ccc(O)cc2)c2ccccc21`, for which the Potency entry is “inactive”. Consider `CCCC[P+](CCCC)(CCCC)CCCC`, for which the Potency result was “inactive”. Still for that read-out and setting: next, `CC(=O)C(=O)O`: “inactive”; `COc1ccc2c(c1)c(CC(=O)O)c(C)n2C(=O)c1ccc(Cl)cc1`: “inactive”. Turning to `CC(=O)CC(c1ccccc1)c1c(O)c2ccccc2oc1=O` (stereo not given), the Potency entry was “inactive”.

On to `CC(O)(P(=O)(O)O)P(=O)(O)O`, for which the Potency entry is “inactive”. `Cc1cn([C@H]2C=C[C@@H](CO)O2)c(=O)[nH]c1=O`: the Potency entry was “inactive”.
